KDM5B inh: blocks human KDM5B histone demethylase activity; Q9UGL1; AID 1347165; KDM5B demethylase, FDH-coupled NADH fluorescence (FDH is formaldehyde dehydrogenase); Potency, µM (top dose mostly 57.7 µM), hits mostly inhibitors; 220,000 compounds, 2.6% hits; active = well fitted inhibition curve with a large enough effect; note: nearly all actives have a fitted effect of over 70% in size
Target sequence (Q9UGL1 whole entry, looked up): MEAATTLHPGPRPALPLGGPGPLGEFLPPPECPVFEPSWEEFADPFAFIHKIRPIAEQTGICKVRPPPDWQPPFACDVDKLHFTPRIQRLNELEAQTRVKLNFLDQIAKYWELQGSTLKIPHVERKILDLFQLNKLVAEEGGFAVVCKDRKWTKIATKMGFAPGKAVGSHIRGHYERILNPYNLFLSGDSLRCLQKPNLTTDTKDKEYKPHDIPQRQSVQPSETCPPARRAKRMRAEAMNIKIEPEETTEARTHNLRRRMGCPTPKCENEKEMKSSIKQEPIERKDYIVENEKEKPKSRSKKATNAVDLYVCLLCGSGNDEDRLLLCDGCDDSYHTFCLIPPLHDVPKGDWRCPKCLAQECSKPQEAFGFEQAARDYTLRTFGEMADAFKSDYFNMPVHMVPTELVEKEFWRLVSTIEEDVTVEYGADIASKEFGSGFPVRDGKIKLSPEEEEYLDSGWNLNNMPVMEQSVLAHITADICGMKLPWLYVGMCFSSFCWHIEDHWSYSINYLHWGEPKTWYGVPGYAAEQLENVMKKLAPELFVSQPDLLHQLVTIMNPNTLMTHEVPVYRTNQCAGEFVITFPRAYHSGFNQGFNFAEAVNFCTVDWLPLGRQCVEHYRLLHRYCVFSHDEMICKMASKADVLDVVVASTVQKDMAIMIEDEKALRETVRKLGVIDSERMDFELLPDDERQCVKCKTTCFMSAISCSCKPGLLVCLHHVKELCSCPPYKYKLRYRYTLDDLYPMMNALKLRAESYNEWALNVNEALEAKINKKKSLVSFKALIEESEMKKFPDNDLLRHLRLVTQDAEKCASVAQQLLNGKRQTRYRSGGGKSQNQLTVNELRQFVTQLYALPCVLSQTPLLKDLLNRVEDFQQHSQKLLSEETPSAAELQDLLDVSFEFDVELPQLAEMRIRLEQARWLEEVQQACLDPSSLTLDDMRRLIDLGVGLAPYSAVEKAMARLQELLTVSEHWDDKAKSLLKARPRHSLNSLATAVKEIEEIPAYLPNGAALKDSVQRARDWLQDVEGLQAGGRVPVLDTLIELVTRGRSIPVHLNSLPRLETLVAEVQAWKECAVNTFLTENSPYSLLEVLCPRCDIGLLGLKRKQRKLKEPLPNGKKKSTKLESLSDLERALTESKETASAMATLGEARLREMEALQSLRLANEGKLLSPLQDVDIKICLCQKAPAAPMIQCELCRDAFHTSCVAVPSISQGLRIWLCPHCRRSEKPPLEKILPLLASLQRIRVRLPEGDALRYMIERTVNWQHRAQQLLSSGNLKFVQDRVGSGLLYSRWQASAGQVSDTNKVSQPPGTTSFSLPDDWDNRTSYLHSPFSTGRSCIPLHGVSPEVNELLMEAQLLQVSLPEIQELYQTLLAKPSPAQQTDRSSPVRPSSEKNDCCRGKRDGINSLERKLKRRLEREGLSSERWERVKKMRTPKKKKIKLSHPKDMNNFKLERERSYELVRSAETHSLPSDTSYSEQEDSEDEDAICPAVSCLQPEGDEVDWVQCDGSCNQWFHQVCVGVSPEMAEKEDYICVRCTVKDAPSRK
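Coupled FDH/NAD⁺ fluorescence readout. KDM5BΔAP 200 nM final; compound titration, 10 min RT preincubation; substrate mix 12.5 µM H3K4me3, 25 µM 2-OG, 50 µM Fe(II), 100 µM ascorbate, 0.25 mM NAD⁺, 0.25 U/mL FDH; ΔRFU over 30 min.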
Of the large screens only hits and unclear results are named; the others gave an inactive call. This excerpt belongs to a sample that is enriched for hits.

CC(NC(=O)c1cnccn1)c1ccncc1 (stereo not given)	none
Clc1cccc(CN2CC[C@H](c3nc4ncccc4[nH]3)C2)c1	none
COc1ccc(S(=O)(=O)NCC2CCCN(Cc3ccc(-c4ccco4)cc3)C2)cc1 (stereo not given)	KDM5B inh 28µM
CCn1cc(-c2ccc(F)cc2)cc1C(=O)NCc1cccnc1	none
COc1cccc(-c2nc(SCC(=O)NC3CCCC3)c(-c3ccc(F)cc3)[nH]2)c1	none
O=C(Cn1nc(C(=O)O)c2ccccc2c1=O)Nc1ccccc1Cl	none
Cc1c(OCC(=O)Nc2cc(Cl)cc(Cl)c2)c(=O)ccn1C	none
COc1ccc(S(=O)(=O)Nc2ccc3n(c2=O)C[C@H]2C[C@@H]3CN(C(=O)c3ccccn3)C2)cc1	none
NC(=O)c1ccc(NC(=O)c2cc3n(n2)CC(c2ccc(Br)cc2)OC3)cc1 (stereo not given)	KDM5B inh 25µM
Cc1ccsc1C(=O)NCc1nnc2ccc(-c3ccc(Cl)cc3)nn12	KDM5B inh 31.6µM
O=S(=O)(c1ccc(F)c(F)c1)N1CCN(Cc2ccc3c(c2)CCO3)CC1	none
CCCn1c(CN2CCN(C(=O)OCC)CC2)nc2cc(NC(=O)c3ccc(Cl)cc3)ccc21	none
COc1ccc(Cl)cc1C(=O)N1CCC2(CC1)CN(C)CCN2C	none
COc1ccc(-c2cc(-c3ccc4c(c3)CNC4=O)cn3cncc23)cc1	KDM5B inh 22µM
CCCNc1c(NS(=O)(=O)c2ccc(OC)cc2)c(=O)oc2ccccc12	none
Cc1cccnc1C(=O)N[C@@H]1CN(S(C)(=O)=O)C[C@H]1CN(C)C	none
COCCn1cnc2c1c(=O)n(CC(=O)OCCOc1ccccc1F)c(=O)n2Cc1ccccc1	none
CN(C)CCCNC(C(=O)O)c1cn(CCC(=O)O)c2cc(Br)ccc12 (stereo not given)	none
Cc1cccc(C2CCCCC2)c1O	none
COc1ccc(CN2CCNc3cnc(Nc4cccnc4)cc3C2)cc1O	KDM5B inh 35.5µM
CCCCCCCCCSCc1ccc(C(=O)O)o1	none
COc1ccc(OC)c(CN2CCCn3nc(C)c(-c4ccnn4C(C)C)c32)c1	none
CN1CCOc2c(C(=O)NCc3cnn(C)c3)cc(-c3ccccc3)cc21	KDM5B inh 39.8µM
Cc1cc2nc(-c3cccc(NC(=O)COc4ccc([N+](=O)[O-])cc4)c3)oc2cc1C	none
COc1cccc(-c2c(NC(=O)c3ccc([N+](=O)[O-])cc3)oc3ccc(Cl)cc3c2=O)c1	none
CC(C)c1noc(-c2ccccc2OCC(=O)NCc2ccc(Cl)cc2)n1	none
Cn1nc(-c2nncn2CC2CC2)c2c1CCN(C(=O)c1cn[nH]c1-c1ccccc1)C2	none
Cc1cccc(CS(=O)Cc2ccc(Cl)cc2)c1 (stereo not given)	none
COc1cc(CN(C(=O)c2ccc3c(c2)NC(=O)CS3)C2CC2)ccc1OC(F)F	none
CCC1CCCCN1C(=O)CSc1nnc(-c2cccs2)n1N (stereo not given)	none
O=C(c1ccccc1Br)N1CCN(c2cc(-c3cccs3)[nH]n2)CC1	none
COCCNc1nc2c(c(=O)[nH]c(=O)n2C)n1CCC(C)C	none
Cc1cc(C)c(C)c(S(=O)(=O)NC2CCN(c3ccc(=O)n(CC4CC4)n3)CC2)c1C	KDM5B inh 35.5µM
CC[C@@]1(O)CCN(C(=O)c2ccc(OC)c(N3CCOCC3)c2)C[C@H]1O	none
CCCCCC(C)NS(=O)(=O)Cc1ccc([N+](=O)[O-])cc1 (stereo not given)	none
COCCNC(=O)N1[C@@H]2CC[C@H]1CC(NC(=O)c1ccc(F)cc1)C2 (stereo not given in full)	none
CCN(CC(=O)NC(C)(C)C)C(=O)NCc1cccc(C(F)(F)F)c1	none
O=C(Cc1c[nH]c2ncc(-c3ccccc3F)cc12)NCc1cccnc1	KDM5B inh 28.2µM
CC(=O)c1cccc(NC(=O)O[C@@H]2CO[C@H]3[C@@H]2OC[C@@H]3Nc2nccc(C3CCCC3)n2)c1	none
CNc1c(NC(=O)Nc2ccc(F)cc2)c(=O)oc2ccccc12	none
Cc1ccc(NC(=O)c2cc3n(n2)CC(c2ccc4c(c2)OCO4)OC3)cc1F (stereo not given)	KDM5B inh 22µM
CC(C)c1ccc(C(=O)NCc2ccco2)cc1	none
CNC(=O)[C@@H]1CN(C(=O)c2cccnc2)C[C@H]1COC	none
C=CCNC(=O)c1ccn2cncc2c1	none
O=c1cc(CN2CCN(c3ccc(F)cc3)CC2)c2cc(O)ccc2o1	none
CC(=O)Nc1ccc(C(=O)N2CCN(C3CCNCC3)C(=O)C2)cc1	none
Cc1[nH]nc(C(=O)N[C@@H]2COCC[C@@H]2OCc2ccccc2)c1Cl	none
COc1ccccc1-c1cc2c(ccn2C)c(C(=O)NCC2CCOCC2)n1	none
Cc1ccc(/C=C/C(=O)N/N=C/c2ccccc2)cc1	none
CCN(CC1CCCO1)C(=O)c1ccc2nc(-c3ccc(F)cc3)cn2c1 (stereo not given)	KDM5B inh 22µM
COc1ccccc1-c1[nH]nc2ncc(-c3ccccc3O)nc12	none
Cc1nnc(-c2cc(-c3cccc(F)c3)ccn2)n1CCN1CCOCC1	none
Cc1ccccc1OCc1nc(-c2ccccc2OCC(=O)N2CCCCCC2)no1	none
Cc1ccccc1Cn1cc(-c2ccncc2)cc1C(=O)NC(C)c1ccccn1 (stereo not given)	KDM5B inh 32µM
Cc1ccccc1CN1CCC2OCCN(CCc3ccccc3)C(=O)C2C1 (stereo not given)	none
NS(=O)(=O)c1ccc(C(=O)N[C@H](c2cccs2)C2CC(O)C2)cc1 (stereo not given in full)	none
O=C(CC1C=CCC1)Nc1cccc(OC2CCCC2)c1 (stereo not given)	none
COc1ccc(Cc2nc3nccc(-c4ccc(OC)cc4F)n3n2)cc1	KDM5B inh 28µM
COc1c(C)cc(Br)cc1C(=O)Nc1sc2c(c1C(N)=O)CCCCC2	none
CCOc1ccc(NC(=O)N2CCC3(CC2)Oc2ccccc2C(=O)N3Cc2ccccc2F)cc1	none
COc1ccc(-c2cc(C(=O)NCC(C)C)c3c(C4CCCN4)nn(C)c3n2)cc1 (stereo not given)	KDM5B inh 50.1µM
CC(C)n1cc(-c2cc(C(=O)N(C)Cc3cccnc3)c3cc(F)ccc3n2)cn1	KDM5B inh 25.1µM
O=C(c1cccs1)N1CCCC(c2nc3c(nnn3Cc3cccc(Cl)c3)c(=O)[nH]2)C1 (stereo not given)	none
N#Cc1ccccc1-c1ccc(CN2CCCC2)cc1	none
CC1(c2ccc3c(c2)OCCO3)NC(=O)N(CC(=O)c2c[nH]c3ccccc23)C1=O (stereo not given)	none
Cc1ccccc1Nc1nc(C(=O)N2CCCC2)cs1	none
COc1ccc(NC(=O)c2ncoc2-c2ccc(C)s2)cc1	none
CC1CCN(C(=O)COc2cc(O)c3c(=O)cc(-c4ccccc4)oc3c2)CC1	none
COCCCNc1cc(-c2cccs2)nc2c(C)noc12	none
COc1ccc(-c2noc(-c3ccc(N4CCOCC4)c([N+](=O)[O-])c3)n2)cc1	none
O=c1ncn(Cc2ccccc2)c2ccc(-c3cccnc3)nc12	none
Cc1cccc(-c2noc([C@@H]3Cc4nc[nH]c4CN3C(=O)NC(C)C)n2)c1	KDM5B inh 8.91µM
CN(C)CCNc1ccccc1	none
Cc1ccc(OCc2nc(C3CCCN3C(=O)C3CC3)no2)cc1 (stereo not given)	none
COc1cccc(CNC(=O)c2ccc(-c3ccc(N4CCSCC4)nc3)cc2)c1	none
Cc1ccccc1-n1cc(-c2ccnc(NC(C)Cc3ccncc3)n2)cn1 (stereo not given)	KDM5B inh 25.1µM
COCCNC(=O)c1ccc2c(c1)N(C)C(CC(=O)NCCO)CO2 (stereo not given)	KDM5B inh 28µM
O=C(NCc1ccc(-n2cccn2)cc1)c1cc(Br)ccc1Cl	none
O=C(Cc1ccc2ccccc2c1)NCCc1cccc2cccnc12	none
COCC1CN(C(C)=O)CC12CCN(C(=O)c1cc3ccccc3[nH]1)CC2 (stereo not given)	none
COCCOc1ccnc(-c2noc([C@@H]3CCCN3C3CCC3)n2)c1	none
FC(F)(F)c1ccc(Oc2ccc(CN3CCCC3)cc2Cl)nc1	none
CCN1c2cc(C(=O)Nc3ccccc3C(=O)OC)ccc2C(=O)N2CCCCCC21 (stereo not given)	none

High-throughput results: PubChem BioAssay, National Center for Advancing Translational Sciences (NCATS)
